Inconclusive results are not listed. Values without a mark were called inactive. Activity calls are given as the source filed them. Calls come from the whole dose curve; as a rule, active = well fitted inhibition curve with a large enough effect in the repeat runs; inconclusive = weak or mixed curves; inactive = no such curve, though single readings can be large or run the other way.
molecular target: Cytochrome P450 2C19 (Homo sapiens) (UniProt P33261); assay: Cytochrome P450 Family 2 Subfamily C Member 19 (CYP2C19) small molecule antagonists: luciferase reporter qHTS assay (AID 1671197); details: P450-Glo CYP2C19 enzyme, luciferin luminescence, 1 h; series mostly up to 115 µM; activity change, negative = inhibition: at the top concentration; note: nearly all actives have a fitted effect of over 65% in size
Procedure, shortened: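 CYP2C19 P450-Glo, 1536-well qHTS. Cpd + enzyme/proluciferin substrate 10 min RT; + NADPH regen, 37C 1 h; stop with luciferin detection reagent, 20 min RT, luminescence (RLU). Pos ctrl ketoconazole.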
% is set by controls: 0 for no effect and ±100 for the full control effect; potency is the fitted concentration of half-maximal effect.

Cytochrome P450 2C19 (Homo sapiens), sequence (P33261 whole entry, looked up): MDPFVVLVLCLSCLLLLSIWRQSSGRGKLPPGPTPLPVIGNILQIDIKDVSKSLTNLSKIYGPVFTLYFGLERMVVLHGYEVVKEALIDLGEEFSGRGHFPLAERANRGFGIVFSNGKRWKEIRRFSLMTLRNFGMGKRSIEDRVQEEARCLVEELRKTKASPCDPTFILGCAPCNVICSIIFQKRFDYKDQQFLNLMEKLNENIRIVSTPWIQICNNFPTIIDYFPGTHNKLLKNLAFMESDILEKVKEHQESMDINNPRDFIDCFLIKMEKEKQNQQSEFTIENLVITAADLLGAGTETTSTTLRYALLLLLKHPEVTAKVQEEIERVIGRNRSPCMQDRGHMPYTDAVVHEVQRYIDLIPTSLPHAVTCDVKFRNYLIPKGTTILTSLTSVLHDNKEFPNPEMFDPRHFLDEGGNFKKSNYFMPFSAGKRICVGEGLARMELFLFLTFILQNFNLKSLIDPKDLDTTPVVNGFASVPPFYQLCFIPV

Compound	activity change, negative = inhibition	Potency
O=c1[nH]c2cc(C(F)(F)F)c(N3CCOCC3)cc2n(CP(=O)(O)O)c1=O	-1.46% [at 52.9 µM]	
CSSc1ccoc1C	-2.92%	
Cc1cccc(C)c1NC(=O)c1cc(S(N)(=O)=O)c(Cl)cc1O	19.7% [at 52.9 µM]	
CC(CO)(CO)C(=O)O		72.4 µM (active)
CC(C)(O)CCc1ccccc1		71 µM (active)
CSCC[C@H](NC(=O)[C@H](Cc1c[nH]c2ccccc12)NC(=O)CCNC(=O)OC(C)(C)C)C(=O)N[C@@H](CC(=O)O)C(=O)N[C@@H](Cc1ccccc1)C(N)=O	-9.84% [at 52.9 µM]	
CC1CCC(C(C)CS)CC1S (stereo not given)	-5.8%	
CC(C)(C)S		41.3 µM (active)
CC(C)(C)NCC(O)COc1cccc2c1C[C@H](O)[C@H](O)C2 (stereo not given in full)	6.26% [at 52.9 µM]	
CNS(=O)(=O)c1cc(C(=O)N2CCC(CCN3C4CCC3CC(n3c(C)nc5ccccc53)C4)(c3cccc(F)c3)CC2)c(Cl)cc1F (stereo not given)		63.3 µM (active)
CCN(CC)c1ccc(C(=C2C=CC(=[N+](CC)CC)C=C2)c2ccc(S(=O)(=O)O)cc2S(=O)(=O)[O-])cc1		17.8 µM (active)
FC(F)(F)C(F)(F)C(F)(F)C(F)(F)CCI	9.08% [at 52.9 µM]	
Cc1ccc(S(=O)(=O)NC(=O)NC2CCCCC2)cc1	14.7% [at 52.9 µM]	
CC(C)c1ccc(C#N)cc1	-8.9%	
O=C(c1ccccc1)c1ccc(O)cc1		40.4 µM (active)
CCN(CC)C(=O)N1CCN(C)CC1	-6.43% [at 52.9 µM]	
O=[N+]([O-])c1ccc2ncccc2c1		40 µM (active)
CCC(=O)OCc1ccc(OC)cc1		64.9 µM (active)
ClC1=C(Cl)C1(Cl)Cl	20.1%	
O=C(O)c1cccc(Oc2ccccc2)c1	-19.1%	
